Screening data deposited in PubChem BioAssay by Sanford-Burnham Center for Chemical Genomics.
The list is not random: actives were taken first. Their share in the collection is about 4.1%.
NALP1 yeast inh = blocks the NALP1 inflammasome reconstituted in yeast. inhibition, % at 10 µM. S. cerevisiae NALP1/ASC/caspase-1 growth, X-gal OD620, 72 h. 280,000 compounds, 0.61% hits; in the data active means inhibition mostly above about 24%, no sharp cut-off; inactive means mostly below about 32%
tim23-1 inh = tim23-1 yeast growth inhibition; S. cerevisiae tim23-1 growth, BacTiter-Glo luminescence, 24 h; 330,000 compounds, 1.3% hits; AID 463212; inhibition, % at 20 µM;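 active means growth inhibition of the mutant yeast at or above 50%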;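 further: temperature-sensitive mutant grown at 25 °C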
tim10-1 inh = inhibits growth of tim10-1 mutant yeast; S. cerevisiae tim10-1 ts strain growth, BacTiter-Glo, 24 h; AID 463190; 330,000 compounds, 2.2% hits; inhibition, % at 20 µM;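 active means inhibition of at least 40%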;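 further: mutant grown at 25 °C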
TIM10 inh = inhibits growth of TIM10 yeast strain. S. cerevisiae TIM10 strain growth, BacTiter-Glo luminescence, 24 h. inhibition, % at 10 µM. 330,000 compounds, 1.4% hits. AID 463195;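 active means inhibition of 40% or more at the single tested concentration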;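 further: wild-type TIM10 isogenic control strain grown at permissive 25 °C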
NALP3 yeast inh = inhibitors of NALP3 inflammasome in yeast; 330,000 compounds, 0.39% hits; Yeast reconstituted NLRP3/ASC/caspase-1, beta-gal luminescence, 24 h; inhibition, % at 10 µM;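 active means inhibition of 50% or more; inactive means inhibition below 50%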
NALP3 yeast conf = confirmation of NALP3 inhibitors in yeast; shares compounds with NALP3 yeast inh; AID 435006; yeast expressing human NALP3, luminescence; inhibition, % at 10 µM; 1,300 compounds, 81% hits; in the data active means inhibition above about 48%
Casp1-ASC yeast = caspase-1-ASC yeast counter-screen hit; shares compounds with NALP3 yeast inh; yeast expressing Caspase-1-ASC, luminescence counter screen; inhibition, % at 10 µM; 1,000 compounds, 66% hits
NALP3 yeast rt = retest-confirmed inhibitor of NALP3 in yeast. shares compounds with NALP3 yeast inh. yeast expressing human NALP3, luminescence read-out. inhibition, % at 10 µM. 1,000 compounds, 53% hits. AID 488794
tim10-1 conf = confirmation of tim10-1 mutant yeast growth inhibitors; shares compounds with tim10-1 inh; S. cerevisiae tim10-1 ts strain growth, BacTiter-Glo, 24 h; inhibition, % at 20 µM; 7,400 compounds, 56% hits; AID 463213;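 active means inhibition of yeast growth at or above a set limit in either of two repeat tests at 20 µM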;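 further: tim10-1 mutant grown at permissive 25 °C to find synthetic lethal compounds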
TIM10 conf = confirmation of TIM10 yeast growth inhibitors | shares compounds with TIM10 inh | S. cerevisiae tim10 strain growth, BacTiter-Glo luminescence, 24 h | inhibition, % at 10 µM | 4,600 compounds, 63% hits | AID 463215;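 active means inhibition of yeast growth at or above a set limit in either of two replicates at 10 µM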; further: this counterscreen used the strain with wild-type TIM10
tim23-1 conf = tim23-1 yeast growth inhibition, confirmed. shares compounds with tim23-1 inh. S. cerevisiae tim23-1 growth, BacTiter-Glo luminescence, 24 h. inhibition, % at 20 µM. 4,400 compounds, 83% hits. AID 463218;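 active means inhibition above about 39% in either of two replicate wells at 20 µM, limit read from the data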;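 further: temperature-sensitive tim23-1 mutant grown at 25 °C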
A number is an active result; . = inactive; / = no result given. Unless noted, no stated cut-off is given here; in the data, active means inhibition above about 50%; inactive means the rest.

SMILES | NALP1 yeast inh | tim23-1 inh | tim10-1 inh | TIM10 inh | NALP3 yeast inh | NALP3 yeast conf | Casp1-ASC yeast | NALP3 yeast rt | tim10-1 conf | TIM10 conf | tim23-1 conf
CN(C(=O)Cn1nnc2ccccc2c1=O)C1CCCCC1 | . | . | . | . | . | / | / | / | / | / | /
CCCc1cnc(NCCNCC(O)COc2ccc(Cl)c(Cl)c2)nc1 (stereo not given) | . | . | . | . | . | / | / | / | / | / | /
COc1ccc(NC(=O)Cc2coc3ccc4ccccc4c23)cc1S(=O)(=O)N1CCOCC1 | / | . | . | . | . | / | / | / | / | / | /
COc1cccc(NC(=O)c2cccs2)c1 | . | 51 | . | 66 | 68 | 81 | 71 | 57 | / | 56 | 75
COc1ccc(/C=C/C(=O)Nc2ccc3c(c2)CCC3)cc1OC | . | 54 | . | . | 59 | . | / | / | / | / | 55
Cc1ccc(N2C(=O)c3ccc(N)cc3C2=O)cc1 | . | . | . | . | . | / | / | / | / | / | /
O=C(N/N=C/C(Cl)=C\c1ccccc1)c1cccs1 | . | 64.3 | . | . | 59.9 | 69.0 | / | / | / | / | 64.4
CN(CC(=O)Nc1ccc(Cl)c(Cl)c1)CC(=O)Nc1ccc2c(c1)OCO2 | / | . | . | . | . | / | / | / | / | / | /
COc1ccc(N2CCN(C(=O)COC(=O)CCOc3cc(C)ccc3C)CC2)cc1 | / | . | . | . | . | / | / | / | / | / | /
CC(C)c1ccc(C2/C(=C(/O)c3ccc(F)cc3)C(=O)C(=O)N2CCCN2CCOCC2)cc1 (stereo not given) | . | . | . | . | . | / | / | / | / | / | /
O=[N+]([O-])c1ccccc1Nc1c2ccccc2nc2ccccc12 | . | . | . | . | . | / | / | / | / | / | /
CN1C/C(=C/c2ccsc2)C(=O)/C(=C/c2ccsc2)C1 | / | . | 54.2 | 49.3 | 62.6 | 56.0 | 79.0 | 64.7 | 30.8 | 33.0 | /
COc1ccc2cc3cc(C(=O)NCCN4CCN(c5ccccc5F)CC4)oc3nc2c1 | . | . | 71 | 79 | 53 | . | / | / | 63 | . | /
Cc1ccc(C)c(N2CCN(c3ccncc3N)CC2)c1 | . | . | . | . | . | / | / | / | / | / | /
COc1cccc(C(=O)Nc2ccccc2)c1 | . | 50 | . | 44 | 51 | 80 | . | . | / | . | 58
Cc1sc(NC(=O)c2cccs2)nc1-c1ccccc1 | . | . | . | 47.0 | 67.7 | 67.0 | 55.0 | . | / | . | /
CC(C)CN1C(=O)C(=O)N(CC(=O)N(C)CC(=O)Nc2ccc(F)cc2)C1=O | / | . | . | . | . | / | / | / | / | / | /
C=C(C)COc1ccc2c(C)c(CC(=O)OC)c(=O)oc2c1C | . | 61 | 80 | 87 | 66 | 78 | 83 | 80 | 76 | 88 | 65
CN(C)/N=C/c1ccc(Sc2ccc([N+](=O)[O-])cc2[N+](=O)[O-])o1 | . | . | 43 | 40 | 54 | . | / | / | 44 | 47 | /
Cc1c(Cl)sn(-c2ccc(Cl)cc2)c1=O | 98.0 | 55.3 | 96.4 | 97.2 | 56.0 | . | 69.0 | . | 98.2 | 99.5 | 99.3
COc1ccc2[nH]c3c(C)c4ccncc4c(C)c3c2c1 | 55 | 50 | 58 | 59 | 89 | 96 | 99 | 91 | . | 71 | 69
COc1ccc(/C=C/C(=O)c2ccc(Cl)s2)cc1O | . | 69 | 53 | 68 | 54 | 70 | . | . | 54 | 44 | 81
CCOC(=O)CNC(c1ccccc1)c1cc(Br)ccc1NC(=O)OCC (stereo not given) | . | . | . | . | . | / | / | / | / | / | /
Cc1ccc2c(c1)sc(=NC(=O)c1cccs1)n2C | . | . | . | 58.7 | 58.1 | . | . | . | / | 60.1 | /
